From PubChem BioAssay AID652031 (The Scripps Research Institute Molecular Screening Center, 2013)
Hit rate of the full screen: of about 16,000 compounds, about 70 (0.4%) were called active. This excerpt belongs to a sample that is enriched for actives. Values without a mark were called inactive. Cut-off read from the data, not from the text of the source: active = inhibition above about 50%; inactive = the rest.

The molecules below were run against Kappa-type opioid receptor (Homo sapiens) (UniProt P41145) (assay: blocks the human kappa opioid receptor, Maybridge compounds (AID 652031)). Conditions: OPRK1 cells, antagonist mode, fluorescence readout; at 9 µM; stronger effect = higher value.
Sequence of Kappa-type opioid receptor (Homo sapiens) (P41145 whole entry, looked up): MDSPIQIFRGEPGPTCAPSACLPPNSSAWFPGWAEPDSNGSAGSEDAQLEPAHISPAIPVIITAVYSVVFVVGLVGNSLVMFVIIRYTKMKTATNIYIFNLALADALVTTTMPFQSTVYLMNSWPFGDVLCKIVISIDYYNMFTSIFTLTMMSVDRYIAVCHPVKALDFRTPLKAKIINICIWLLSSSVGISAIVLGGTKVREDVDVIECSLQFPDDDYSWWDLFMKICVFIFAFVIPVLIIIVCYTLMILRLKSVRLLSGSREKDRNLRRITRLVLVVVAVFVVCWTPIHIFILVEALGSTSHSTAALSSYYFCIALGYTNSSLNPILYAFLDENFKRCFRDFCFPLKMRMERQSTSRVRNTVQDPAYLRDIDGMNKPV

| SMILES | inhibition |
| --- | --- |
| CC(C)NC(=O)NNc1c(Cl)cncc1Cl | 4.6% |
| Cc1cc(/C(N)=N/OC(=O)c2cccs2)c(-c2ccccc2)o1 | -13% |
| O=[N+]([O-])c1ccc(N2CCSCC2)cc1O | 3.6% |
| O=c1oc2c3ccccc3c3oc(=O)sc3c2s1 | 13.6% |
| NC(N)=N/C(N)=N/c1nnc(C(F)(F)F)s1 | 13.1% |
| CSc1sc(C(=O)Nc2cccc(Cl)c2)c(-c2cccs2)c1C#N | 5.9% |
| Cc1nc2c(ncn2-c2ccccc2)c(=O)n1NC(=O)CN1CCCC1 | 1.8% |
| CC(=O)Nc1ccc(/C(N)=N/O)cc1 | 9.1% |
| Nc1ccccc1SC(C[N+](=O)[O-])c1ccccc1 (stereo not drawn) | 10.6% |
| CC(C)(C)C(=O)NNC(=O)c1ccc(Oc2ccc(C3SCCS3)cc2)o1 | 30.1% |
| COc1ccc(/C=N/Nc2nc(C)cc(=O)[nH]2)c(OC)c1 | 10.6% |
| O=C(CSc1ccc(Cl)cc1)NCCSCc1ccco1 | 15.7% |
| Cn1nc(C(C)(C)C)c(NC(=O)c2sccc2Cl)c1C(C)(C)C | -1.9% |
| O=[N+]([O-])c1ccc(CSc2nnc(-c3ccncc3)o2)cc1 | -7.8% |
| N#C/C(=C\c1cccn1S(=O)(=O)c1ccccc1)C(=O)c1ccccc1 | 7.4% |
| O=C(CSc1nnc(-c2ccncc2)o1)N1CCc2ccccc21 | -5.6% |
| CCOCCOCCN(CC)c1ccc(N=Nc2c(C#N)cc([N+](=O)[O-])cc2C#N)c(NC(C)=O)c1 | -11.4% |
| O=C(Cn1nnc2ccccc21)NCCSCc1ccco1 | 6.7% |
| CSc1nc(N/C=C(\C#N)C(=O)c2cccs2)n2nc(C)cc2n1 | 9.3% |
| COc1cccc2cc(C(=O)O)oc12 | 19.9% |
| CC(=O)c1cc([N+](=O)[O-])c(NC2CCCCC2)s1 | -27.9% |
| Cn1cnnc1SCC(=O)Nc1cc(C(F)(F)F)cc(C(F)(F)F)c1 | 0.9% |
| Cc1ccc(S(=O)(=O)NNC(=O)CCc2nc(-c3ccc(Cl)cc3)no2)cc1 | -5.8% |
| CCOC(=O)/C(C#N)=C/c1ccc(-c2nccs2)cc1C(C)(C)C | -2.8% |
| Cc1c(C)c(C)c(CSC(=N)CC#N)c(C)c1C | -7.6% |
| N#Cc1c(-c2ccccc2)c(-c2ccccc2)n[nH]c1=O | 20% |

| SMILES | inhibition |
| --- | --- |
| Cc1ccc(S(=O)(=O)NC(=O)NNc2ncnc3scc(-c4ccccc4)c23)cc1 | -34.5% |
| CCO/N=C\c1nn(S(C)(=O)=O)cc1Br | -12.1% |
| O=C(CSc1nnc(-c2ccncc2)n1Cc1ccccc1)Nc1nnc(-c2ccco2)s1 | 2.3% |
| Oc1ccc(-n2cncn2)cc1 | -0.4% |
| OC(CNCCNc1nccc(C(F)(F)F)n1)COc1ccc(Cl)c(Cl)c1 (stereo not drawn) | -9.3% |
| O=C(Nc1ccccc1C(=O)NC1CCSC1)c1cccc(Cl)c1 (stereo not drawn) | -15% |
| O=C(O)CCC(=O)Nc1ccccc1 | 9.6% |
| CSc1nnc(-c2ccc(C(F)(F)F)cn2)o1 | -0.1% |
| COc1ccc(OC(=O)/C=C/c2sc3ccccc3c2C)cc1 | 8.8% |
| Cc1nc(-n2cccc2)sc1C(=O)N/N=C/c1ccccc1Cl | 33.9% |
| O=c1oc(/C=C/c2ccccc2)nc2ccccc12 | -41.1% |
| COc1cc(OC)nc(/N=C/c2nc(-c3ccccc3)oc2O)n1 | 5.7% |
| N#C/C(=C\C=C\c1ccccc1)c1nc2ccccc2[nH]1 | 13.4% |
| N#CCCSc1sc(=S)sc1SCCC#N | -2.5% |
| CNC(=O)c1ccccc1I | -1.2% |
| CCOc1c(N2CCCCC2)c(=O)c1=O | 13.6% |
| N#Cc1cc([N+](=O)[O-])c(N2CCCC2)cc1N1CCCC1 | -4.1% |
| O=C(NCc1cccnc1)c1ccccc1NC(=O)c1c(F)cccc1F | -15.7% |
| N#Cc1cccnc1NNC(=O)Nc1ccc(OCc2ccccc2)cc1 | 13.7% |
| Cc1ccc(Oc2c(C)[nH]c(=S)[nH]c2=O)cc1 | -1.2% |
| CC(OC(=O)c1cccc(Cl)c1)c1ccc[n+](C)c1 (stereo not drawn) | 1.5% |
| CCSC(=O)NCc1ccccc1 | -12.7% |
| N#C/C(=C\c1sccc1Oc1ccccc1)S(=O)(=O)c1ccc(C(F)(F)F)cn1 | -9.5% |
| CC(=O)OCC(=O)[C@@]1(O)[C@H](C)CC2C3CCC4=CC(=O)C=CC4(C)C3=CCC21C (stereo partly drawn) | 0.2% |
| CCOC(=O)C(NC(=O)c1ccco1)(Nc1cc(C)ccn1)C(F)(F)F (stereo not drawn) | -1.7% |
| Cc1nnsc1C(=O)NN(C)c1ccc([N+](=O)[O-])cn1 | 14.8% |

| SMILES | inhibition |
| --- | --- |
| CCOC(=O)Cn1sc2nc(C)cc(C)c2c1=O | -8.2% |
| NC(=O)C1CCN(CC(O)COc2ccc(Cl)c(Cl)c2)CC1 (stereo not drawn) | -8.2% |
| N#Cc1ccc(OS(=O)(=O)c2cc(C(F)(F)F)cc(C(F)(F)F)c2)cc1 | -5.9% |
| O=C(CSC1=NCCc2ccccc21)Nc1ccc(F)cc1F | -6.1% |
| N#CCc1ccc(NC(=O)c2ccccc2C(=O)Nc2ccc(CC#N)cc2)cc1 | 20.8% |
| CCOC(=O)/C(C#N)=C/NNc1c(C)csc1C(=O)OC | 8.8% |
| O=C1CCC(=O)N(c2ccccc2)N1 | 14.7% |
| CCOC(=O)NC(=O)/C(=C/NC(C)C)C(=O)OCC | 5.6% |
| CCCN(CCC)S(=O)(=O)c1ccc(C(=O)NNC(=O)c2cc(OC)c(OC)c(OC)c2)cc1 | -2.1% |
| CC(C)c1ccc(N2C(=O)/C(=C\c3ccc(-c4ccc([N+](=O)[O-])cc4)o3)SC2=S)cc1 | 8.3% |
| CCCCCCCN=C(C)c1ccccc1O | -21.6% |
| O=C1C=C(NNc2ccccc2)CCC1 | -30.2% |
| Cn1cccc1CNC(=O)c1cc(F)cc2c1OCOC2 | 11.7% |
| N/C(=N\OC(=O)c1cccc(Cl)c1)c1ccc2nonc2c1 | 3% |
| S=C(NNC(=S)NC1CC2C=CC1C2)NC1CC2C=CC1C2 (stereo not drawn) | -4.1% |
| O=C(O)C1CCC1C(=O)Nc1nnc(C2CC2)s1 (stereo not drawn) | 7.5% |
| CCOC(=O)CCSc1cc(-n2cccc2)c(Cl)cc1[N+](=O)[O-] | -12.9% |
| N/C(=N\OC(=O)CCn1cccc(C(F)(F)F)c1=O)c1ccc(OC(F)(F)F)cc1 | 3.1% |
| CS/C(=N/S(=O)(=O)c1c(C)noc1C)NNC(=O)Nc1ccc(Cl)cc1 | 1.3% |
| O=C1NC(=O)c2cc([N+](=O)[O-])c(Sc3c(Cl)cccc3Cl)cc21 | 4.3% |
| COC(=O)c1ccccc1NC(=O)c1ccc(Oc2cc(Cl)cc(Cl)c2)o1 | -7% |
| O=c1[nH]c2cc(Cl)c(Cl)cc2n1-c1ccncc1 | -14.5% |
| Cc1nn(S(=O)(=O)c2ccc(Cl)cc2)cc1-c1ccccc1 | 0.1% |
| Cn1c(=O)c2c(ncn2Cc2nnc(-c3ccccc3)o2)n(C)c1=O | -5.9% |
| COC(=O)c1ccc(S(=O)(=O)N2CCN(c3ccc([N+](=O)[O-])cn3)CC2)n1C | -6.6% |
| COC(=O)c1ccc(/C=C2\C(=O)Nc3ccccc32)n1-c1ccc(F)cc1 | 84.7% (active) |

| SMILES | inhibition |
| --- | --- |
| COc1ccc(COCC(O)CN2CCN(c3ccc(C(F)(F)F)cn3)CC2)cc1 (stereo not drawn) | -10.5% |
| FC(F)(F)c1ccc(-n2cn[nH]c2=S)cc1 | -0.4% |
| Cc1noc(C)c1C(=O)N1CCOCC1 | 0.6% |
| CC(C)(C)c1cc(C(=O)/C=C2/NC(=O)CS2)no1 | 6.7% |
| O=C(Nc1ccccc1N1CCOCC1)C1CCN(c2nccc(C(F)(F)F)n2)CC1 | 9.4% |
| O=C(NCc1ccc(F)cc1F)c1cc(C(F)(F)F)cc(C(F)(F)F)c1 | 2.1% |
| COc1ccccc1N1CCN(C/C(N)=N/O)CC1 | -2.8% |
| CC(C)n1c(SCC(=O)c2cccc([N+](=O)[O-])c2)nc2cc(C(F)(F)F)ccc21 | -1.6% |
| O=C(CSc1nc2ccccc2o1)N1CCC(n2cccc2)CC1 | 1.7% |
| CCOC(=O)c1c(C)csc1NC(=O)CC(=O)C(F)(F)F | -3% |
| CCCS(=O)(=O)c1csc(C(=O)OC)c1N/N=C/c1cccs1 | -24.1% |
| N#Cc1c(C2CCCCC2)[nH]c(=S)[nH]c1=O | -2.7% |
| CC(C)(C)NC(=O)N/N=C/c1[nH]ncc1Br | 1% |
| O=S(=O)(Cc1cccc(C(F)(F)F)c1)NCc1ccc2c(c1)OCO2 | 9.5% |
| Cc1ccc(C(=O)N2CCN(c3cccc4[nH]ccc34)CC2)cc1 | 2.5% |
| O=S(=O)(CCSc1ccccc1NS(=O)(=O)c1cccs1)c1ccc(Cl)cc1 | -16.4% |
| CN(C(=O)Nc1ccc(Cl)cc1)n1cnc2ccccc2c1=O | -1.9% |
| CN(C)C(=S)Nc1ccc(Br)cc1Cl | 12.1% |
| CCOC(=O)N1CCN(CC(O)COc2ccc(OC(F)(F)F)cc2)CC1 (stereo not drawn) | 3.6% |
| O=c1oc2ccc(Cl)cc2cc1-c1ccc([N+](=O)[O-])cc1 | -18.5% |
| O=C(Nc1ccc(F)cc1OC(F)(F)F)N1CCC(O)CC1 | -18% |
| O=C(Nc1ccccc1C(F)(F)F)N1CCCC1c1cccnc1 (stereo not drawn) | -12.3% |
| COC(=O)C1=C(NNc2ccccc2)CSC1 | 8.6% |
| Cn1cc(C(=O)Nc2ccc(F)c(Cl)c2)c(N)n1 | 20.6% |
| COc1cccc(C(=O)c2sc3nsc(SCc4ccc(F)cc4)c3c2N)c1 | 81.9% (active) |
